Screens: PubChem BioAssay, National Center for Advancing Translational Sciences (NCATS)
TRPV1 ag = HTS Assay for Compounds that Act as Agonists of the Vanilloid Receptor 1. Transient receptor potential cation channel subfamily V member 1 (Homo sapiens), Q8NER1. 0.19% of 320,000 active. TRPV1-expressing cells, Fluo-8 calcium influx, agonist mode. activation, % at 8.33 µM; in the data active = activation above about 80%; inconclusive = between about 30% and that limit; also: 0% is about no effect
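Fluo-8 calcium influx in TRPV1-expressing cells, kinetic read (ex 480/em 520 nm). Compound added and read 3 min for agonist activity, followed by capsaicin at EC20 final and 2 min further read for enhancement.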
uPA surface inh = qHTS for Inhibitors of Cell Surface uPA Generation; 0.31% of 330,000 active; cell surface uPA generation assay, qHTS; AID 540303, 2011; Potency, µM (top dose mostly 38.3 µM), for inactives: at the top dose activity change, negative = inhibition, hits mostly inhibitors; active = well fitted inhibition curve with a large enough effect; inconclusive = small, poorly fitted or top-dose-only effect; inactive = no such curve, though single readings can be large or run the other way; tested in mouse RAW 264.7 cells; also: potency is read from the fitted curve at half-maximal effect; % is scaled to controls: 0 for no effect and ±100 for the full control effect; nearly all actives have a fitted effect of over 55% in size
TRPV1 PAM = HTS Assay for Compounds that Act as Potentiators of the Vanilloid Receptor 1; Transient receptor potential cation channel subfamily V member 1 (Homo sapiens), Q8NER1; TRPV1-expressing cells, Fluo-8 calcium influx, capsaicin EC20 potentiation; potentiation, % at 8.33 µM; 0.02% of 320,000 active; in the data active = potentiation above about 80%; inconclusive = between about 30% and that limit; also: 0% is about no effect
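Fluo-8 calcium influx in TRPV1-expressing cells, kinetic read (ex 480/em 520 nm). Compound added and read 3 min for agonist activity, followed by capsaicin at EC20 final and 2 min further read for enhancement.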
Gal4-VP16 FLuc = VP16 counterscreen qHTS for inhibitors of ROR gamma transcriptional activity; AID 2546, 2010; 3.5% of 310,000 active; Drosophila S2 Gal4-VP16 UAS-luciferase, luminescence, 20 h; Potency, µM (top dose mostly 53.6 µM), for inactives: at the highest dose activity, negative = inhibition, most hits filed as inhibitors;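 also: Gal4-VP16 expression switched on by copper sulfate through the metallothionein promoter; potency is read from the fitted curve at half-maximal effect; % is scaled to controls: 0 for no effect and ±100 for the full control effect; nearly all actives have a fitted effect of over 50% in size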
RORg inh = qHTS for inhibitors of ROR gamma transcriptional activity; Nuclear receptor ROR-gamma (Mus musculus), P51450; Drosophila S2 Gal4-RORgamma UAS-luciferase reporter, 20 h; Potency, µM (doses to about 53.6 µM), without a hit: top-dose activity change, negative = inhibition, most hits filed as inhibitors; 5.4% of 310,000 active; also: potency is read from the fitted curve at half-maximal effect; % is scaled to controls: 0 for no effect and ±100 for the full control effect; nearly all actives have a fitted effect of over 60% in size
Target sequence (P51450 whole entry, looked up, the tested form may be a part): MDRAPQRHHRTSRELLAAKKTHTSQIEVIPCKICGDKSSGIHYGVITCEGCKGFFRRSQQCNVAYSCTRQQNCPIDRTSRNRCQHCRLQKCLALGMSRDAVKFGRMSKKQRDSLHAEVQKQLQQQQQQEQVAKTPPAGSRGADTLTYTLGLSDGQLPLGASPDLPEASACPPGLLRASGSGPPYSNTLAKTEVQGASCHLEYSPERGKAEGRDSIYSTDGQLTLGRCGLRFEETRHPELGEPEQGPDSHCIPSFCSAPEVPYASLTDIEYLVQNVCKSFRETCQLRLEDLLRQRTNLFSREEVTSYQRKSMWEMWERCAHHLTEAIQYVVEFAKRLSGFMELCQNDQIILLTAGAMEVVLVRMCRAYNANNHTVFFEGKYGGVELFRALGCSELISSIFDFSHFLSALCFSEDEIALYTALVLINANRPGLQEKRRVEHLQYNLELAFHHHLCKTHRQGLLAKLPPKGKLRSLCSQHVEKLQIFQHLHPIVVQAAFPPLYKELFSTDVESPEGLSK
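Read-out: Photinus luciferase luminescence; inhibitors lower reporter signal. Insect Schneider cells with Gal4-ROR gamma fusion under metallothionein promoter, UAS reporter; 700 uM final copper sulfate induction, 20 hr, ambient temperature.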
* marks the source's active call; other numbers are inactive results; i = inactive; ? = inconclusive; · = no result shown; [ ] = another dose, or the depositor's remark. This is a sample that favours compounds with a hit; in the whole collection about 5.8% have one here. Unless noted, calls follow the shape of the dose curve; as a rule, active = well fitted curve in the direction sought with a large enough effect; inconclusive = small, poorly fitted or top-dose-only effect, or another doubt; inactive = no such curve, though single readings can be large; an effect the other way counts as inactive or inconclusive.

SMILES | TRPV1 ag | uPA surface inh | TRPV1 PAM | Gal4-VP16 FLuc | RORg inh
C=CCN(C)NC(=O)Nc1ccccc1 | -3 | 4% | -5 | 0% | 20%
O=C(Nc1ccc(N2CCCCC2)cc1)c1ccccn1 | ? | -16% | -9 | 2µM* | 1.3µM*
COc1ccc(/C=N/NC(=S)Nc2cccc(C(=O)O)c2)cc1OC | -5 | -9% | 6 | -26% | ?
C=CCC(C)(O)CCc1ccccc1 (stereo not drawn) | · | · | · | -3% | -16%
Cn1c(-c2ccc(Cl)cc2)cnc1N | -3 | 3% | -2 | ? | ?
CC1=C(C(=O)Nc2ccccc2C)C(c2cccs2)NC(=S)N1 (stereo not drawn) | -1 | -1% | 3 | -2% | -10%
S=C(NCc1ccco1)Nc1ccc(Oc2ccccc2)cc1 | ? | -11% | -19 | ? | 6.3µM*
C=CCNC(=S)/N=c1/ccccn1C | 1 | 4% | -3 | -3% | -14%
COc1ccc(Nc2ncc(C(=O)N3CCN(Cc4ccccc4)CC3)c3ccccc23)cc1 | 2 | -15% | -17 | 1% | -2%
Oc1ccccc1N=Nc1ccccc1O | -1 | ? | 25 | -24% | 1.4µM*
c1ccc2c(c1)SCc1c-2[nH]c2ccccc12 | · | · | · | 10µM* | 4.5µM*
COc1ccccc1CN1CC[C@@]2(CCCN(C(C)=O)C2)C1 | · | · | · | -1% | -7%
CN1C/C(=C/c2ccncc2)C(=O)/C(=C/c2ccncc2)C1 | -1 | -7% | 18 | 4µM* | 13µM*
COc1ccc(NC(=S)NC(=O)c2csnn2)cc1 | 3 | 0% | -9 | 26% | ?
Cc1ccc(C)c(NC(=S)N2CCCCCC2)c1 | 0 | 2% | -5 | ? | 13µM*
CCN(CC)c1ccc(NC(=O)c2cnccn2)cc1S(=O)(=O)Nc1ccc(OC)cc1 | 85* | -8% | 20 | 0% | ?
COc1ccc(CNc2nc(=S)[nH]c3cc(OC)c(OC)cc23)cc1 | 4 | 5% | 1 | ? | 16µM*
COc1ccc(C2c3ccc4ccccc4c3Oc3ncn(CCCO)c(=N)c32)cc1 (stereo not drawn) | -5 | 4% | -13 | -26% | 4µM*
Cc1ccc(NC(=O)CNC(=O)Cc2cccc3ccccc23)c(O)c1 | 2 | 0% | 23 | · | ·
Cc1cccc2sc(NNC(=O)c3ccc4c(c3)OCCO4)nc12 | 3 | -17% | 9 | 13µM* | 7.9µM*
NNc1nnc(-c2ccccc2)c(-c2ccccc2)n1 | 0 | -15% | 8 | ? | 11µM*
CC1CN(C(=S)Nc2cccc(Cl)c2Cl)CC(C)O1 (stereo not drawn) | -2 | -2% | -6 | ? | 18µM*
Cc1nc2ccc(NC(=S)NC3CCCCC3)cc2nc1C | 19 | -8% | -5 | -7%[10 µM] | 5µM*
Cn1ccc(C(=O)Nc2ccc3c(c2)OCCO3)n1 | 16 | ? | -18 | ? | 7.9µM*
O=C1C2=C(C(=O)c3ccccc31)C1O[C@](c3ccsc3)(Cc3ccccc31)O2 | i | · | i | 1%[10 µM] | 21%[10 µM]
SMILES | TRPV1 ag | uPA surface inh | TRPV1 PAM | Gal4-VP16 FLuc | RORg inh
NC(=O)c1ccccc1C[C@H](C(=O)O)N1C(=O)c2ccc(C(=O)O)cc2C1=O | · | · | · | -1% | -14%
COc1cc(/C=N/NC(=O)c2ccc(F)cc2)ccc1OC(=O)c1ccco1 | 2 | 1% | 8 | -4% | 13µM*
COc1ccc(CCNC(=O)N[C@@H](Cc2ccccc2)C(=O)O)cc1 | 0 | -2% | ? | -6% | 7%
CCCCC1=NN(C(=O)c2ccncc2)C(O)(C(F)(F)F)C1 (stereo not drawn) | 8 | 7% | -5 | ? | -15%
CC(CCN1CCN(CCO)CC1)c1ccccc1 (stereo not drawn) | -1 | 11% | 10 | 3% | 2.8µM*
O=C1NC(Cc2ccccc2)C(=O)N1Cc1ccccc1 (stereo not drawn) | · | 3% | · | · | ·
C=CCNC(=S)NCCCCC1NC(=S)N(CC=C)C1=O (stereo not drawn) | -1 | -1% | 1 | 4% | ?
Cc1ccc(S(=O)(=O)NCC2CCCO2)cc1 (stereo not drawn) | 0 | 1% | 8 | 5% | -15%
COc1ccc(C(=O)Nc2ccc(C(=O)NCCc3ccc(OC)c(OC)c3)cc2)cc1 | -2 | -9% | 4 | -12% | -34%
O=C1C2=C(C(=O)c3ccccc31)C1O[C@](CCCCN3C(=O)c4ccccc4C3=O)(Cc3ccccc31)O2 | i | · | i | -3%[10 µM] | 1%[10 µM]
O=C(NC(=S)Nc1ccc2c(c1)OCCO2)c1ccccc1 | 6 | · | 4 | ? | 4µM*
COc1ncc2nc(-c3ccc(F)cc3)c(=O)n(C)c2n1 | · | · | · | 3% | -4%
Cc1ccc(/C=C/C(=O)c2ccc(O)cc2)cc1 | ? | -9% | 16 | 7.1µM* | 2µM*
CSc1nnc(-c2ccccc2N=Cc2c(C)[nH]n(-c3ccccc3)c2=O)c(=O)[nH]1 | -2 | -2% | 26 | -5% | ?
COc1ccc(-c2c(C)nn(-c3ccccc3)c2N)cc1OC | 1 | 5% | 6 | 0% | 38%
CN(C)S(=O)(=O)c1cccc(NC(=S)N/N=C/c2ccc(O)c(O)c2O)c1 | 1 | -2% | 11 | -20% | ?
C/C(=N\NC(=O)C(=O)Nc1cccc(Cl)c1)c1ccncc1 | 4 | -4% | -13 | 5.6µM* | ?
CCc1nnc2c(N(C)S(=O)(=O)c3ccc(C)cc3)nc3ccccc3n12 | -3 | 0% | 22 | 17% | -9%
Cn1cc(C(=O)N/N=C/c2cccs2)c2ccccc21 | 0 | -11% | 8 | ? | 10µM*
CO[C@@H]1COC(=O)C/C=C\[C@H](C)COC(=O)[C@H](C)NC(=O)C/C=C\[C@H]1C | · | · | · | 1%[10 µM] | -11%[10 µM]
Oc1c(Cl)cc(Cl)cc1C1=NNC(c2ccc(Cl)cc2)C1 (stereo not drawn) | -3 | 1% | 9 | -24% | 8.9µM*
O=C(c1cccc(F)c1)N1CCC2(CCCN(c3cccc(-c4ccccc4)c3)C2)CC1 | · | · | · | -9% | 18%
Cc1cccc(C(=O)NC(=S)Nc2ccc(N3CCOCC3)cc2)c1 | 4 | 0% | 3 | 7.1µM* | 4µM*
Cn1ncc2cc(NC(=S)NC(=O)c3ccccc3)ccc21 | 6 | -1% | 8 | ? | 10µM*
CC1CCCCN1c1ncnc(N)c1[N+](=O)[O-] (stereo not drawn) | -4 | -4% | 27 | -14% | -31%
COc1ccc(CCNc2cc(N3CCN(C(=O)c4ccccc4F)CC3)ccc2[N+](=O)[O-])cc1OC | -1 | -1% | -1 | 10µM* | 42%
S=C(NCCc1ccccc1)NCc1cccs1 | ? | 1% | -15 | -84% | 11µM*
